Data from PubChem BioAssay.

Assays:
[1] = system: Botulinum neurotoxin type F light chain protease (Clostridium botulinum); test: Botulinum neurotoxin type F light chain protease inhibition, multiplex microsphere flow cytometry, validation set (AID 588459); conditions: multiplex microsphere protease substrate cleavage assay, at 10 µM, stronger effect = higher value
[2] = molecular target: Botulinum neurotoxin type A (Clostridium botulinum) (UniProt P0DPI0); test: BoNT/A light chain protease inhibitors, biochemical, multiplex microsphere flow cytometry, validation set (AID 588460); conditions: at 10 µM, stronger effect = higher value
Botulinum neurotoxin type A (Clostridium botulinum), sequence (P0DPI0 whole entry, looked up): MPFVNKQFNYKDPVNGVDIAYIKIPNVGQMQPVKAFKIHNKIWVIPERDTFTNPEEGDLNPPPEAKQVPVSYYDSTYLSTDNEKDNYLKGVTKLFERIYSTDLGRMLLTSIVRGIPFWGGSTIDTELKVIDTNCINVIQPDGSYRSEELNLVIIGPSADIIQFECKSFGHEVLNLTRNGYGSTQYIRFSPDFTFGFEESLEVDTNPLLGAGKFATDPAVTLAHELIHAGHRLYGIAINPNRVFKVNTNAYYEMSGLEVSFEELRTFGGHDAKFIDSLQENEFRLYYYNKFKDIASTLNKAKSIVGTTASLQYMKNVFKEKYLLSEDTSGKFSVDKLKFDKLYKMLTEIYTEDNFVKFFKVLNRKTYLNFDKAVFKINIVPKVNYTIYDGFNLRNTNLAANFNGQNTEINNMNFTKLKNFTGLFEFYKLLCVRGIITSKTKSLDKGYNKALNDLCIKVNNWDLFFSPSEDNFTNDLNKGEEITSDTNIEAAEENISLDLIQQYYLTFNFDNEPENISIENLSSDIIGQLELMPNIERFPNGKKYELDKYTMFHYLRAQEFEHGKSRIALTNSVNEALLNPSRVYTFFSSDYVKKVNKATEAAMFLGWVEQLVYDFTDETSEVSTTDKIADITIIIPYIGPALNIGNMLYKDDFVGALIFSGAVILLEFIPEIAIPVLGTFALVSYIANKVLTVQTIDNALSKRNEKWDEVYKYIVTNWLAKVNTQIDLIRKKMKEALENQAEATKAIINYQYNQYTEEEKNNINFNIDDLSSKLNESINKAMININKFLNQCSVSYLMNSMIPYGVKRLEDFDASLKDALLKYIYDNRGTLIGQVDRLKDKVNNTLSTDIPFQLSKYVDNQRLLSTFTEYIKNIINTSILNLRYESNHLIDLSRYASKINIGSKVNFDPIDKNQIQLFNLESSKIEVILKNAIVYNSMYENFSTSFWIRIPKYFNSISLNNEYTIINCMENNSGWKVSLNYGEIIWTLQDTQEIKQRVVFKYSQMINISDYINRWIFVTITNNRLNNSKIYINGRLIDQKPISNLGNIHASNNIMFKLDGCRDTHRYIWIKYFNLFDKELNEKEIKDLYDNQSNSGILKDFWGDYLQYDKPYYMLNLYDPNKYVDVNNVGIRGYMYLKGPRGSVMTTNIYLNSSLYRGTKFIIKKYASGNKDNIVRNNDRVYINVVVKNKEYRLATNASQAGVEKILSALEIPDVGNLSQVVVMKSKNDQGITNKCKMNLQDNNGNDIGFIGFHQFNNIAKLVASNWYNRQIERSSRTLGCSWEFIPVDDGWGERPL

[3] = molecular target: Lethal factor (Bacillus anthracis) (UniProt P15917); test: Lethal factor protease inhibitors, Bacillus anthracis, multiplex microsphere cleavage assay, validation set (AID 588461); conditions: flow cytometry, at 10 µM, stronger effect = higher value
Lethal factor (Bacillus anthracis), sequence (P15917 whole entry, looked up): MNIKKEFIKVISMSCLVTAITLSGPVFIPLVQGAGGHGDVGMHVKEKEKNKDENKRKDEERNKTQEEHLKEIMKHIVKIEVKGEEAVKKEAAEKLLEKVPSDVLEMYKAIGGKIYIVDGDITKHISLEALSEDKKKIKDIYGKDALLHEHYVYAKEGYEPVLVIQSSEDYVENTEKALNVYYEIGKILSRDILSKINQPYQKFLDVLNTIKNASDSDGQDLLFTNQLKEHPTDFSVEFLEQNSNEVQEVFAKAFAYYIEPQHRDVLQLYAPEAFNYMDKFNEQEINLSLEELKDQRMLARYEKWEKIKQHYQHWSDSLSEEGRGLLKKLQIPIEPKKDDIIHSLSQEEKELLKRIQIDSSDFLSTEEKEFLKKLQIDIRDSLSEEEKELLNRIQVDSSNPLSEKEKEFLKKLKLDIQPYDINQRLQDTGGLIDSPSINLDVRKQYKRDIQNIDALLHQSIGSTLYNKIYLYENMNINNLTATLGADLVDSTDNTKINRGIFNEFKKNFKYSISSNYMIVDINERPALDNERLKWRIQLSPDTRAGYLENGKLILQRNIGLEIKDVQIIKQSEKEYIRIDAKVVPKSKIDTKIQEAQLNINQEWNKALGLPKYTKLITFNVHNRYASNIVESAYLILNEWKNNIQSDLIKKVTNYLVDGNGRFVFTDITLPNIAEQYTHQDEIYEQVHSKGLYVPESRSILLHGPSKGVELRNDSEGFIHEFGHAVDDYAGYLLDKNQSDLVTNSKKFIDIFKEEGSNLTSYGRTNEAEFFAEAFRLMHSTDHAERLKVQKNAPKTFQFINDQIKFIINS

Measured: inhibition

CCc1cc2c(=O)c(-c3nc4ccccc4n3C)coc2c(CN2CCN(C)CC2)c1O
inactive: [1] -0.9% | [2] 0.3% | [3] -2.8%

Cc1ccccc1C(=O)NCC(=O)O
inactive: [1] 1.1% | [2] 2.7% | [3] 2.8%

COC(=O)c1ccc(CC(=O)c2ccc(O)cc2O)o1
inactive: [1] -3.4% | [2] -0.8% | [3] -5.4%

COc1ccc(CCNC(=O)C(=O)Nc2ccc3c(c2)OCO3)cc1OC
inactive: [1] 1.8% | [2] -0.8% | [3] -0.3%

O=C(CCNNC(=O)c1ccncc1)NCc1ccccc1
inactive: [1] 4.1% | [2] 0.9% | [3] 5.5%

COc1ccc(CN(CCN(C)C)c2ccccn2)cc1
inactive: [1] 0.8% | [2] 1.3% | [3] -14.9%

CCCCCC#CCC#CCC#CCC#CCCCC(=O)O
inactive: [1] 5.7% | [2] -0.6% | [3] -1.6%

CCCN1CCC(NC(=O)Nc2ccc(Br)cc2)CC1
inactive: [1] 0.5% | [2] -1.7% | [3] -2%

NC(=O)c1cccnc1
inactive: [1] 1.8% | [2] -0.2% | [3] 3%

CC(C)C(=O)Nc1ccc2c3c(cccc13)CC2
inactive: [1] 1% | [2] 0.5% | [3] -3%

OCCC1CN(Cc2nc(-c3ccccc3)cs2)CCN1Cc1ccc(F)cc1 (stereo unspecified)
inactive: [1] 3.5% | [2] 0.9% | [3] 8.5%

CCCC(CCC)C(=O)OC1C[C@H]2CC[C@@H](C1)[N+]2(C)C (stereo partly specified)
inactive: [1] -1.1% | [2] 1% | [3] 2.3%
